# This is one part of a sample in which hits are shown more often than they occur.
# HT1080 IDH1KD tx – toxicity to HT-1080 IDH1 knockdown cells (counter line). AID 686971. HT-1080 IDH1 knockdown viability, ATP luminescence, 48 h. Potency, µM (series often up to 46.1 µM), inactives show at the highest dose activity, negative = toxicity, hits mostly cytotoxic. hit rate 2% among 360,000;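 further: potency means the concentration at half of the fitted maximal effect; 0% = DMSO wells and -100% = cell-free medium wells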
#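 CellTiter-Glo luminescence after 48 h compound exposure at 37 degrees C of IDH1-knockdown HT-1080 cells in 5% FBS RPMI. %Activity scaled between DMSO wells and cell-free media wells, with curves fitted and assigned curve classes.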
# ALOX12 inh – ALOX12 (human) lipoxygenase inhibition | Potency, µM (series often up to 108 µM), for inactives: top-dose activity change, negative = inhibition, hits mostly inhibitors | purified 12hLO, xylenol orange hydroperoxide absorbance | hit rate 1.1% among 580,000 | P18054; further: potency means the concentration at half of the fitted maximal effect
# Target sequence (P18054 whole entry, looked up): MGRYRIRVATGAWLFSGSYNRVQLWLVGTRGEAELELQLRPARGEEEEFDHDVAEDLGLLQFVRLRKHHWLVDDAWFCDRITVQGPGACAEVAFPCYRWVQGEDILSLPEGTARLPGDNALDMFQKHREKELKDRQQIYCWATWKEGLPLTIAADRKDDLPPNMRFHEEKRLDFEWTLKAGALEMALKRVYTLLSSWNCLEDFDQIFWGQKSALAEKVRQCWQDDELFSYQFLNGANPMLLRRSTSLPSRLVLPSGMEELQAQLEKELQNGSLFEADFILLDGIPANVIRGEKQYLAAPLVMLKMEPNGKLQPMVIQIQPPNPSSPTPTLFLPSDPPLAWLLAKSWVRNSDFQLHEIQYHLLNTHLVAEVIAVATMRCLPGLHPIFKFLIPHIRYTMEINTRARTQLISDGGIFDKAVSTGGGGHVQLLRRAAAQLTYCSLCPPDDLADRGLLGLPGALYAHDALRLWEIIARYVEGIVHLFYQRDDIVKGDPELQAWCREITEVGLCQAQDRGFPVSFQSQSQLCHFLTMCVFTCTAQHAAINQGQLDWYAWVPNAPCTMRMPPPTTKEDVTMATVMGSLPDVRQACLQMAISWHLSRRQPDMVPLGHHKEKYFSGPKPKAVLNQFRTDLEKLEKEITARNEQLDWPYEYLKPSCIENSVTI
#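 Hydroperoxide product was detected by ferrous iron/xylenol orange as the 573 to 405 nm absorbance ratio. Arachidonic acid at 40 uM (final) was turned over for 30 min at room temperature by 150 nM human 12hLO, pH 7.0 Hepes buffer, after 15 min compound preincubation.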
# DT40 TDP1 no CPT – qHTS for Inhibitors of human tyrosyl-DNA phosphodiesterase 1 (TDP1): qHTS in cells in absence of CPT; DT40 Tdp1-/- hTDP1 cells, no CPT, ATP luminescence, 48 h; Potency, µM (titrated, usually from 46.2 µM), inactives show at the top dose activity change, negative = growth inhibition, actives largely listed as inhibitors; hit rate 15% among 420,000; AID 686978, 2013; further: potency means the concentration at half of the fitted maximal effect; nearly all actives have a fitted effect of over 55% in size
#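 Growth of hTDP1-complemented DT40 Tdp1-knockout cells is measured by ATP luminescence after at least 48 hr compound exposure at 37 °C, with DMSO substituting for the 20 nM CPT used in the parallel screen.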
# DT40 TDP1 CPT – DT40-hTDP1 cell growth loss with CPT; chicken DT40 Tdp1-/-;hTDP1 cells + 20 nM CPT, ATP luminescence, 48 h; Potency, µM (series often up to 46.2 µM), inactives show at the top dose activity change, negative = growth inhibition, hits mostly inhibitors; hit rate 12% among 420,000; AID 686979; further: potency means the concentration at half of the fitted maximal effect; nearly all actives have a fitted effect of over 55% in size
#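 Chicken DT40 Tdp1-/- cells stably complemented with human TDP1 were seeded at 400 cells/well in medium containing 20 nM camptothecin, exposed to pin-transferred compounds, and grown at 37 °C for at least 48 hr. Viability was read as ATP luminescence.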
# HT1080NT lethal – kills 2HG-producing HT-1080-NT fibrosarcoma cells; HT-1080-NT fibrosarcoma viability, CellTiter-Glo ATP luminescence, 48 h; Potency, µM (series often up to 46.1 µM), for inactives: at the highest dose activity, negative = less viability, hits mostly cytotoxic; hit rate 1.6% among 360,000; AID 686970;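 further: NT is the 2HG producing partner of a matched IDH1 knockdown line; potency means the concentration at half of the fitted maximal effect; 0% = DMSO-treated cells and -100% = media-only wells without cells; nearly all actives have a fitted effect of over 55% in size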
#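 Read-out is CellTiter-Glo luminescence after 10 minutes at room temperature, following 48 hours' compound treatment of HT-1080-NT cells (750 cells/well, RPMI, 5% FBS, 37 degrees C).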
# IL-1B inflam inh – inhibitors of inflammasome signaling (IL-1 beta secretion); activity change, % at 57.5 µM; THP-1 LPS/ATP IL-1B secretion, AlphaLISA, 16 h; hits give low values; hit rate 4.7% among 360,000; in the data active means activity change below about -50%; inconclusive means mostly about -30% to -49%
#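 Secreted IL-1B measured by AlphaLISA bead assay after 16 h compound exposure of THP-1 cells; compounds (final up to 57.5 uM) added 1 h before LPS (250 ng/mL) and ATP (1.25 mM) stimulation; lower signal means less secretion.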
# Active calls of the source: *; i = inactive; u = inconclusive; x = no result given; [ ] = remark or other dose. Unless noted, the call rests on the fitted dose curve; in most records, active means well fitted curve in the direction sought with a large enough effect; inconclusive means small, poorly fitted or top-dose-only effect, or another doubt; inactive means no such curve, though single readings can be large; an effect the other way counts as inactive or inconclusive. Unless noted, on the % scale 0 is the no-effect control and ±100 the full control effect.
SMILES,HT1080 IDH1KD tx,ALOX12 inh,DT40 TDP1 no CPT,DT40 TDP1 CPT,HT1080NT lethal,IL-1B inflam inh
COc1ccc(NC(=O)Cn2cccc2-c2nc(-c3ccc(OC)c(F)c3)no2)cc1,x,13.3%,x,x,x,x
O=C(CCC(=O)Nc1ccc(Br)cc1)N/N=C/c1cc([N+](=O)[O-])ccc1O,3.1%,u,u,23.1µM*,-14.8%,113.0
CC(C)(C)OC(=O)N1CCC(c2c(C(=O)N3CCc4ccccc4C3)cnn2-c2ccc(Cl)cc2)CC1,x,3.4%,u,u,x,x
COc1ccc(C(=O)CC(=O)C(=O)Nc2ccccc2Cl)cc1,4.6%,34.5%,10.3µM*,13µM*,-15.1%,43.1
COCCN1C=C2C(=O)C(C)(OC(=O)CCc3ccccc3)C(=O)C=C2C=C1c1ccc(C#N)cc1 (stereo not drawn),4.6%,-5.9%,-25.8%,u,5.6%,24.4
Cc1cc(Nc2cc(F)c(F)c(F)c2)cc(=O)n1-c1cc(F)c(F)c(F)c1,x,-16.3%,x,x,x,x
O=C(COc1ccccc1)N1CCN(c2ccccc2)CC1,16.3%,-11.4%,1.4%,1.9%,8.3%,7.8
Cc1cccc(NC(=S)N/C(=N/S(=O)(=O)c2ccccc2)c2ccccc2)c1,14.7%,u,u,-1.7%,-6.2%,-0.4
COc1ccc(NC(=O)CCc2c(C)nc3nc(CNC(=O)OC(C)(C)C)nn3c2C)cc1OC,x,-17.8%,-21.2%,-2.3%,x,x
O=C(c1cc(=O)c2cc(Cl)ccc2o1)N(Cc1cccs1)c1ccccn1,x,-18.6%,x,x,x,x
COc1cc(CNC(=O)c2ncoc2-c2cccs2)cc(OC)c1OC,x,32.3%,x,x,x,x
COc1cccc(/C=N/NC(=O)c2cc3c(OC)ccc(OC)c3[nH]2)c1O,25.9µM*,9.2%,4.11µM*,6.51µM*,u,80.4
CC(=O)N1CCN(CC(=O)Nc2sc3c(c2C(N)=O)CCC3)CC1,x,9.2%,x,x,x,x
Cc1cc(N2CCCN(c3ccncc3)CC2)n2nc(C)c(C)c2n1,x,-0.7%,x,x,x,x
CCOC(=O)c1sc(NC(=S)NC(=O)c2ccco2)nc1C,-2.4%,-12.5%,-27.3%,-4.0%,1.6%,12.0
CN(C)c1ccc(-c2ccnc3c2CC(C)(C(=O)NCC2CCOCC2)O3)cc1 (stereo not drawn),-4.2%,-3.0%,13µM*,16.4µM*,-21.4%,0.0
Cc1nnc(NC(=O)CSc2nc(C(C)C)nc3ccccc23)s1,19.5%,-13.4%,7.08µM*,6.51µM*,-2.4%,7.9
Cc1ccc(S(=O)(=O)NNC(=S)NC(=O)c2ccc([N+](=O)[O-])cc2)cc1,-1.9%,-17.3%,2.9%,0.7%,-2.4%,15.5
C=CC[C@H](CC(=O)N(CCO)Cc1ccccc1)C(=O)N[C@H](C)COC(=O)[C@@H](CC=C)CC(=O)OC(C)(C)C,7.7%,0.1%,18.4µM*,u,6.2%,-8.7
O=C(NCc1ccccc1)c1nc(S(=O)(=O)Cc2ccccc2)ncc1Cl,u,-1.0%,2.31µM*,2.91µM*,u,-97.6*
CCN(Cc1ccccc1)S(=O)(=O)c1cc(C(=O)Nc2cc(Cl)cc(Cl)c2)ccc1F,x,-29.2%,6.51µM*,6.51µM*,x,x
Cc1ccccc1C(=O)O/N=C/c1c(N2CCOCC2)n(C)c2ccccc12,2.51µM*,5.5%,1.3µM*,1.46µM*,2.82µM*,36.7
c1ccc(COc2ccccc2CNCC2CCNCC2)cc1,x,-3.4%,x,x,x,x
Cc1cc(NC(=O)NC(=O)c2ccccc2NC(=O)CN)ccc1Oc1ncc(Br)cn1,u,-2.0%,0.581µM*,0.82µM*,0.517µM*,-15.1
O=CNc1ccc2c(c1)Cc1cc([N+](=O)[O-])ccc1-2,5.17µM*,-14.0%,13µM*,u,5.8µM*,-54.7*
SMILES,HT1080 IDH1KD tx,ALOX12 inh,DT40 TDP1 no CPT,DT40 TDP1 CPT,HT1080NT lethal,IL-1B inflam inh
CC(=O)N1CCSc2ccc(S(=O)(=O)NCCc3ccc(C)cc3)cc21,-5.9%,-10.3%,20.6µM*,23.1µM*,-28.3%,u
CCCN(Cc1ccccc1)C(=S)Nc1ccc(F)cc1,0.8%,u,-10.5%,13.3%,15.3%,-9.7
Cc1cc(C)c(C(=O)OCC(=O)Nc2cccc(S(=O)(=O)N3CCCCC3)c2)c(C)c1,-5.3%,-26.1%,u,u,-2.1%,u
CCCCN(CC)CCCNC(=O)c1ccc2c(c1)N(Cc1ccc(C)cc1)C(=O)c1ccccc1S2,x,u,5.17µM*,5.8µM*,x,x
COCCNc1nnc(SCC(=O)Nc2sc3c(c2C(=O)c2ccccc2)CCCC3)s1,-24.0%,-16.7%,u,20.6µM*,-24.8%,u
CC(=O)c1c(C)[nH]c(C(=O)CSc2nnc(-c3ccco3)o2)c1C,-3.7%,4.4%,14.6µM*,u,-0.9%,-23.3
CCn1cc(-c2ccc(Cl)cc2)cc1C(=O)NCCCN1CCCC1=O,x,-29.1%,x,x,x,x
Cc1ccccc1[C@H]1C[C@@H](O)[C@@H](O)[C@@H]1NC(=O)c1c(-c2ccccc2)noc1C,x,20.2%[176 µM],x,x,x,x
Cc1cccc(CNC(=O)c2oc3c(c2C)-c2nn(Cc4cccc(Cl)c4)cc2CC3)c1,x,0.0%,29.1µM*,u,x,x
CC1CCCN(CCCOc2ccc(Cl)cc2Br)C1 (stereo not drawn),-18.9%,u,u,u,-1.2%,-2.7
c1ccc(Nc2cccc3c(Nc4ccccc4)cccc23)cc1,-7.1%,-7.6%,-27.1%,-22.3%,u,16.8
Cc1ccc2oc(=O)c3cnn(CC(=O)NC4CCN(Cc5ccccc5)CC4)c3c2c1,3.5%,34.9%,20.6µM*,16.4µM*,1.6%,-9.9
Cc1ccn2c(NC(=O)C(C)(C)Oc3ccc(Cl)cc3)c(-c3cccs3)nc2c1,u,-17.2%,18.4µM*,u,u,u
O=C(CSc1ncc(CO)n1Cc1ccccc1)Nc1nc2ccccc2s1,x,-7.4%,16.4µM*,20.6µM*,x,x
O=C(NCc1ccc(Cl)cc1)c1ccc2c(Cl)c3c(nc2c1)CCCC3,x,-16.8%,u,16.4µM*,x,x
COc1ccc(/C=N/NC(=S)Nc2cccc(C(=O)O)c2)cc1OC,-4.1%,u,-6.5%,8.7%,-0.4%,28.5
COc1ccc(/C=C(/NC(=O)c2ccco2)C(=O)N2CCCCCC2)cc1OC,23.2%,7.6%,4.5%,0.1%,8.7%,i

# Screens deposited in PubChem BioAssay by National Center for Advancing Translational Sciences (NCATS).
